This excerpt belongs to a sample that is enriched for hits.
Ba CapD inh – inhibitors of Bacillus anthracis CapD enzyme. z-score (no concentration beside the values). purified CapD enzyme, fluorescence intensity read-out; stronger effect = lower value. actives 0.23% (n = 140,000); in the data active means z-score mostly below about -2.9, no sharp cut-off; inactive means mostly above about -1.9
* marks the source's active call; other numbers are inactive results; i = inactive.

SMILES	Ba CapD inh
O=C(c1ccccc1)c1cc2ccc(O)cc2oc1=O	-6.3*
O=c1oc(-c2cccs2)nc2ccccc12	-0.025
O=C(c1ccc(C(F)(F)F)cc1)N(c1ccccc1)n1c(-c2cccc([N+](=O)[O-])c2)csc1=S	0.65
NCCSc1sc(=S)sc1SCCN	-0.58
O=C1CC(c2ccccc2)CC(O)=C1C=NCCN1CCN(C2OC(=O)c3ccccc32)CC1 (configuration not stated)	-0.35
CC(=O)Oc1ccc(C2Nc3ccc(C(=O)O)cc3C3C=CCC32)c(OC(C)=O)c1 (configuration not stated)	-4.4*
CCOC(=O)CCc1n[nH]c(=O)[nH]c1=O	-0.035
CCc1ccc(OCCCC(=O)Nc2ccc(S(=O)(=O)Nc3nc(C)cc(C)n3)cc2)cc1	0.14
CCOC(=O)C(Cc1ccccc1)C(=O)N1CCN(C)CC1 (configuration not stated)	0.36
CC(=O)Nc1nc2ccccc2nc1Cl	-7.6*
CC(=O)Nc1ccc2nc(NC(=O)C(C)(C)C)sc2c1	-0.36
Cc1cc(N2CCN(c3ccccn3)CC2)n2ncnc2n1	-0.31
Cc1noc(/C=C/N2CCOCC2)c1S(=O)(=O)N(C)CC(=O)NC1CCCCC1	-5.5*
O=C(c1cccs1)N1CCSC1=S	-4.8*
O=C(COc1ccc2ccccc2c1)Oc1ccc(C(=O)c2ccccc2)cc1	1.7
Cc1csc(Nc2ccccc2)[n+]1CCO	1.7
O=C1c2ccccc2C(=O)N1N1C(=O)c2ccccc2C1=O	0.02
CCCCC(=O)NCc1nc(-c2ccc(C(F)(F)F)cc2)no1	-0.93
CC(C)(C)C(=O)CSc1nc2ccccc2nc1Cc1ccc(F)cc1	0.15
CNc1sc2c(O)cc(=O)[nH]c2c1C#N	-1.5
COc1ccc2c(C)nc(N=C(NC(C)=O)NC(C)=O)nc2c1	2.7
O=C(O)CN1C(=O)/C(=C\c2cc(Cl)cc(Br)c2O)SC1=S	-2.3
CCc1cc2c(=O)c(-c3ccc4c(c3)OCO4)c(C(F)(F)F)oc2c(CN(C)C)c1O	-4*
O=C(c1ccccc1)C1C(=O)c2ccccc2C1=O	-2.4
O=c1c(-c2ccccc2Cl)coc2cc(O)ccc12	7.2
SMILES	Ba CapD inh
O=C(O)C1Sc2[nH]c(=O)sc2C2c3ccc(O)cc3OC(=O)C12 (configuration not stated)	-8.8*
COC(=O)C1C2C=CC3(CN(C(C)c4ccncc4)C(=O)C13)O2 (configuration not stated)	0.65
COc1cc(/C=C2/C(=N)N3C(=NC2=O)SN=C3S(=O)(=O)C(C)C)cc(Cl)c1OC(=O)c1ccco1	-1.3
Cc1cc(N2CCN(C(c3ccccc3)c3ccccc3)CC2)n2c(nc3ccccc32)c1C#N	0.49
CCOC(=O)c1sc(NC(=O)c2cccc(OC)c2)nc1-c1ccccc1	0.62
O=C(Oc1ccc2c(=O)c(-c3ccc(Cl)cc3)c(C(F)(F)F)oc2c1)c1ccco1	79
CN(C)CCCNS(=O)(=O)c1cc(Cl)sc1Cl	-0.49
CCN1CCN(C(c2cccs2)C(C)NC(=O)C(C)C)CC1 (configuration not stated)	-5.4*
CN(C)c1ccc(C=C(C#N)C#N)cc1	-0.06
COC(=O)c1ccccc1-n1cnc2ccccc2c1=O	2.8
COc1cc(/C=C2\SC(=S)N(NC(=O)c3ccc(Br)cc3)C2=O)cc(OC)c1OC	0.76
N=C1S/C(=C/c2ccc(-c3cccc(C(=O)O)c3)o2)C(=O)N1c1nonc1N	-6.1*
Oc1c(C(Nc2ccccc2)c2ccccn2)ccc2cccnc12 (configuration not stated)	i
O=C(Cn1c(=O)n(CCc2ccccc2)c(=O)c2ccccc21)Nc1ccc(Cl)cc1	0.53
Cc1cc(/N=C/c2cc(C)n(Cc3ccccc3)c2C)n(CCC#N)n1	-1.6
Fc1cccc(-c2csc(-c3ccno3)n2)c1	2.7
Nc1ccc(-c2nnc(-c3ccco3)o2)cc1	77
CC(C)c1ccccc1NC(=O)C1CCCCC1	0.28
CSCCNC(=O)NCCNc1ccc([N+](=O)[O-])cn1	-0.42
COC(CN=Cc1cc(Cl)cc(Cl)c1O)OC	-2.1
COCCNC(=O)c1ccc(C(=O)NCCOC)cc1	0.13
CN(C)c1ccc(-c2[nH]c(=S)[nH]c(=O)c2C#N)cc1	0.14
CCOC(=O)c1nc2ccccc2oc1=O	0.065
CN(C)C(/C=C/Nc1cc(C(F)(F)F)cc(C(F)(F)F)c1)=C(C#N)C#N	-2.2
O=C(NN1S(=O)(=O)c2ccccc2S1(=O)=O)c1cccc(Br)c1	-3.7*
SMILES	Ba CapD inh
C(=Nc1ccc2c(c1)OCCOCCOCCO2)c1c[nH]c2ccccc12	-0.7
COc1ccc2cc(C(=O)Nc3ccc(Cl)cc3)c(=Nc3ccc(C(=O)O)cc3)oc2c1	0.62
Cc1ccc(S(=O)(=O)Oc2ccc(Oc3ccccc3)cc2)cc1	-0.18
COc1cc(OC)cc(C(=O)Nc2cc(C(=O)Nc3ccccc3F)ccc2N2CC3CC(C2)c2cccc(=O)n2C3)c1 (configuration not stated)	0.025
C/C(=N/O)C1C(=O)c2ccccc2C1=O	-4.3*
CCCCN(CCCC)CCC(=O)NN1S(=O)(=O)c2ccccc2S1(=O)=O	-2.5
CCc1ccc2c(c1)C1C=CCC1C(c1ccc(C(=O)O)cc1)N2 (configuration not stated)	-1.1
NC(=O)CSc1nnc(Cc2cc(=O)[nH]c(=O)[nH]2)n1-c1ccccc1	-5*
CCC1CCCCN1C(=O)COC(=O)c1cnc(Cl)c(Cl)c1 (configuration not stated)	-0.15
O=C(NN1S(=O)(=O)c2ccccc2S1(=O)=O)c1ccc(OCc2ccccc2Br)cc1	-0.18
COc1cc2[nH]c(=S)n(N(C(C)=O)C(C)=O)c(=O)c2cc1OC	-13*
CN1CCN(c2ccccc2NC(=O)Cn2cnc3onc(-c4ccc(F)cc4)c3c2=O)CC1	0.21
COc1cc(/C=C2\SC(NC(C)=O)=NC2=O)ccc1OCc1ccccc1F	0.22
O=c1[nH]c(=S)[nH]c(O)c1N=Nc1ccc(O)cc1	-3.9*
CN1C(=O)C(=Cc2cccn2C(C)(C)C)C(=O)N(C)C1=S	0.2
COc1ccc(NC(C)=O)c(C(=O)O)c1	24
CCCNC(=O)c1ccc2c(c1)N(CC)CCS2	103
CC(C)n1cc(C(=O)O)c(=O)c2ccccc21	-0.36
O=C1CN2C(SCc3ccc(Br)cc3)=Nc3ccccc3C2=N1	3.8
CC(=O)N1CCC(N(C2CC2)S(=O)(=O)c2ccc(NS(=O)(=O)c3ccc(Cl)cc3)cc2)CC1	-0.23
N#CC(C#N)=C(N)/C(C#N)=C/c1ccc(-c2cccc(C(=O)O)c2)o1	-4*
CN1C(=O)NC(=O)/C(=C\C=C\c2ccco2)C1=O	-0.49
CCCCCCC(=O)Nc1cccc(C(=O)N/N=C/c2ccc(/C=C/C(=O)O)cc2)c1	2.7
Cc1ccc(CNC(=O)C2c3ccccc3C(=O)N(C)C2c2cccs2)o1 (configuration not stated)	-0.29
CCCSc1nnc2c(n1)OC(c1cc(Br)c(O)c(OC)c1)Nc1ccccc1-2 (configuration not stated)	-0.4
SMILES	Ba CapD inh
CC1(C)CC(=O)/C(=N/Nc2ccccc2)CO1	-4*
COCCNC(=S)c1ccc(N(C)C)cc1	-4.9*
COc1ccc(CCNC(=O)CSc2nc3ccccc3c(=O)n2CCC(=O)NCCc2ccccc2)cc1OC	0.35
O=C(O)CCCc1ccc2c(c1)OCO2	-0.58
Cc1ccc(S(=O)(=O)N(C2CC2)C2CCN(Cc3ccccc3)CC2)cc1	-0.24
CSc1ccc(C=C(C#N)C#N)cc1	-0.67
COC(=O)C(=C/C=C/c1ccccc1)C(=O)OC	-4.5*

From PubChem
